# Bioassay records deposited in PubChem by National Center for Advancing Translational Sciences (NCATS).
# HT1080 IDH1KD tx = qHTS for induction of synthetic lethality in tumor cells producing 2HG: qHTS for the HT-1080-IDH1KD cell line; HT-1080 IDH1 knockdown viability, ATP luminescence, 48 h; Potency, µM (series often up to 46.1 µM), inactives show at the highest dose activity, negative = toxicity, hits mostly cytotoxic; 2% of 360,000 active; AID 686971, 2013;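 note: potency is the fitted concentration of half-maximal effect; 0% = DMSO wells and -100% = cell-free medium wells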
#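 CellTiter-Glo luminescence after 48 h compound exposure at 37 degrees C of IDH1-knockdown HT-1080 cells in 5% FBS RPMI. %Activity scaled between DMSO wells and cell-free media wells, with curves fitted and assigned curve classes.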
# DT40 TDP1 CPT = qHTS for Inhibitors of human tyrosyl-DNA phosphodiesterase 1 (TDP1): qHTS in cells in presence of CPT; chicken DT40 Tdp1-/-;hTDP1 cells + 20 nM CPT, ATP luminescence, 48 h; Potency, µM (top dose mostly 46.2 µM), without a hit: top-dose activity change, negative = growth inhibition, most hits filed as inhibitors; 12% of 420,000 active; note: potency is the fitted concentration of half-maximal effect; nearly all actives have a fitted effect of over 55% in size
#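 Chicken DT40 Tdp1-/- cells complemented with human TDP1, 400 cells/well, exposed to compounds plus 20 nM camptothecin for at least 48 h at 37 C; viability read as ATP content by CellTiter-Glo luminescence.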
# ELG1 DNA repair = qHTS screen for small molecules that inhibit ELG1-dependent DNA repair in human embryonic kidney (HEK293T) cells expressing luciferase-tagged ELG1. HEK293T ELG1-luciferase reporter, luminescence, 16 h; DNA damage induced by 5-fluorouridine. Potency, µM (highest dose often 46.1 µM), for inactives: top-dose activity change, negative = inhibition, actives largely listed as inhibitors. 2.3% of 330,000 active. AID 504467, 2011; note: potency is the fitted concentration of half-maximal effect; nearly all actives have a fitted effect of over 55% in size
#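 Luminescence from the luciferase reporter, measured 30 min after ONE-Glo reagent at room temperature, was the read-out. Beforehand, 2,000 cells per well were exposed for 16 hr at 37 °C to 5-fluorouridine together with compound or vehicle.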
# IL1B secr inh = qHTS for Inhibitors of Inflammasome Signaling: IL-1-beta AlphaLISA Primary Screen; 4.7% of 360,000 active; THP-1 LPS/ATP IL-1B secretion, AlphaLISA, 16 h; hits give low values; activity change, % at 57.5 µM; AID 743279, 2014; in the data active = activity change below about -50%; inconclusive = mostly about -30% to -49%
#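 THP-1 cells pretreated 1 hr with compounds (up to 57.5 uM final), then stimulated with LPS (250 ng/mL final) plus ATP (1.25 mM final); secreted IL-1B measured by AlphaLISA after 16 hr, decreased signal indicating inhibition.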
# TDP1 cell noCPT = qHTS for Inhibitors of human tyrosyl-DNA phosphodiesterase 1 (TDP1): qHTS in cells in absence of CPT; 15% of 420,000 active; AID 686978, 2013; Potency, µM (series often up to 46.2 µM), without a hit: at the highest dose activity change, negative = growth inhibition, hits mostly inhibitors; DT40 Tdp1-/- hTDP1 cells, no CPT, ATP luminescence, 48 h; note: potency is the fitted concentration of half-maximal effect; nearly all actives have a fitted effect of over 55% in size
#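 Luminescent ATP content (CellTiter-Glo) served as the growth readout. Knockout chicken DT40 cells expressing human TDP1 were exposed to compounds without camptothecin for a minimum 48 hr at 37 °C.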
# HT1080NT lethal = qHTS for induction of synthetic lethality in tumor cells producing 2HG: qHTS for the HT-1080-NT fibrosarcoma cell line | 1.6% of 360,000 active | Potency, µM (highest dose often 46.1 µM), without a hit: at the top dose activity, negative = less viability, most hits filed as cytotoxic | AID 686970, 2013 | HT-1080-NT fibrosarcoma viability, CellTiter-Glo ATP luminescence, 48 h;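 note: NT is the 2HG producing partner of a matched IDH1 knockdown line; potency is the fitted concentration of half-maximal effect; 0% = DMSO-treated cells and -100% = media-only wells without cells; nearly all actives have a fitted effect of over 55% in size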
#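 Luminescent CellTiter-Glo readout after 48 hours of compound exposure at 37 degrees C defined viability of HT-1080-NT cells. Activity was normalized to DMSO wells and cell-free media wells; concentration-response curves were fitted and assigned curve classes.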
# Starred values were filed as active, the others as inactive; i = inactive; ? = inconclusive; · = not tested or not shown; [ ] = another dose, or the depositor's remark. Only some compounds are listed: those with a hit (about 19% of all), similar ones and a draw of the others. Unless noted, calls come from the whole dose curve; as a rule, active = well fitted curve in the direction sought with a large enough effect; inconclusive = small, poorly fitted or top-dose-only effect, or another doubt; inactive = no such curve, though single readings can be large; an effect the other way counts as inactive or inconclusive. Unless noted, % is set by controls: 0 for no effect and ±100 for the full control effect.
SMILES,HT1080 IDH1KD tx,DT40 TDP1 CPT,ELG1 DNA repair,IL1B secr inh,TDP1 cell noCPT,HT1080NT lethal
O=C(N[C@@H](Cc1ccccc1)C(=O)NCc1ccc(F)cc1)C1CCNCC1,2.4%,-0.7%,6.9%,-10.2,6.5%,-1.9%
Cc1cccc(-n2c(O)c(C=NC3CCS(=O)(=O)C3)c3ccccc3c2=O)c1 (stereo unspecified),-1.0%,13µM*,-1.0%,12.6,?,-2.7%
CCCNCC1COc2ccccc2O1 (stereo unspecified),-2.3%,-2.7%,-0.1%,16.5,-4.7%,12.5%
Cc1cc(=O)[nH]c(SCC(=O)C23CC4CC(CC(C4)C2)C3)c1C#N,?,8.2µM*,-26.0%,?,18.4µM*,?
CCCCN=c1scc(-c2ccc3c(c2)NC(=O)CO3)n1N=C1CCCC1,?,13µM*,23.1µM*,?,23.1µM*,?
COc1cc(CCCN2C(=S)NC[C@@H]2CC2CCCCC2)cc(OC)c1OC,-2.8%,?,-27.8%,-25.4,?,-20.6%
O=C(Cn1nc(-c2ccccc2)nc1-c1ccccc1)OC1CCCCC1,-1.7%,?,?,0.0,18.4µM*,4.8%
CC(=O)OC1CC[C@@]2(C)C(CC[C@@]3(C)C2CC=C2C4CC(C)(C)CC[C@]4(C(=O)O)CC[C@@]23C)C1(C)C (stereo partly specified),·,-1.7%,·,·,-4.2%,·
O=C(Cc1c[nH]c2ccccc12)Nc1nc2ccccc2[nH]1,-9.6%,-13.3%,?,4.2,-18.0%,-16.4%
CCOc1cc(/C=C2\C(=O)ON=C2C)ccc1OCc1ccccc1,?,?,?,-117.4*,14.6µM*,?
O=C1C2C3C=CC(C4CC34)C2C(=O)N1/N=C/c1cccs1 (stereo unspecified),14.9%,-18.2%,?,12.7,?,14.5%
CCc1ccc(-n2nc(C)c3c(C)cc(=O)n(CC(=O)Nc4ccc(C(C)=O)cc4)c32)cc1,·,?,·,·,9.2µM*,·
CC(C)Oc1ccc(C2c3c(oc4ccccc4c3=O)C(=O)N2CCCN2CCOCC2)cc1 (stereo unspecified),-2.5%,25.9µM*,0.0%,-0.2,?,6.5%
CC(NC(=O)c1cccc(S(=O)(=O)N2CCN(C)CC2)c1)c1ccc(Cl)cc1Cl (stereo unspecified),-1.1%,?,-11.5%,?,?,7.5%
Cc1ccc(CNC(=O)CN(c2cccc(C)c2C)S(=O)(=O)c2ccccc2)cc1,·,16.4µM*,·,·,16.4µM*,·
CC(/C=C1\SC(=S)N(NC(=O)c2ccncc2)C1=O)=C\c1ccccc1,-4.7%,-1.1%,13.5%,-79.0*,2.5%,-1.5%
N#C/C(=C\c1ccc(F)c(Br)c1)C(=O)NC1CC1,8.4%,?,?,-28.2,?,0.6%
COCCN(C(=O)COC(=O)c1cnc(C)cn1)c1c(N)n(Cc2ccccc2)c(=O)[nH]c1=O,-1.7%,10.1%,2.3%,-10.9,3.9%,15.6%
O=C(c1ccncc1)N1CCC2(CCCN(Cc3nccs3)C2)CC1,·,11.7%,·,·,-2.2%,·
COc1ccc2c(CNCCc3ccco3)c(C(=O)O)n(Cc3ccc(C)cc3)c2c1,·,-19.3%,·,·,?,·
Oc1c(Br)cc(Br)cc1/C=N/Nc1ccc(Cl)nn1,-25.5%,?,?,-14.9,2.91µM*,-6.5%
CCOc1ccc(C(=O)NCC(=O)N2CCN(Cc3ccccc3)CC2)cc1,-3.0%,-5.6%,-16.2%,27.9,-25.7%,-5.0%
CC1=Nc2ccccc2/C1=C\c1nc(-c2ccccc2)oc1O,-4.9%,4.5%,12.6%,30.6,-9.0%,-4.1%
COC1=CC(=O)[C@@]2([C@@H]1O)[C@@H](Cl)C[C@]13C(OC)=C(OC)C(=O)C[C@]21CCN3C,10.7%,1.3%,?,23.3,-7.6%,20.1%
CCCCC[C@@H](C)N1C[C@H](COCc2ccccc2)Oc2cc(N3CCC[C@@H]3COC)ccc2S1(=O)=O,-3.5%,?,·,-1.8,14.6µM*,2.0%
SMILES,HT1080 IDH1KD tx,DT40 TDP1 CPT,ELG1 DNA repair,IL1B secr inh,TDP1 cell noCPT,HT1080NT lethal
CCCCCCCCCCCC(=O)NC(C(=O)OCC)C(O)c1cccc([N+](=O)[O-])c1 (stereo unspecified),?,16.4µM*,-0.4%,-79.4*,23.1µM*,?
CC[C@@H](C)C(C(=O)N1CCN(C(=O)OC(C)(C)C)CC1)n1cc(-c2cn([C@@H](C)C(=O)N3CCN(C(=O)OC(C)(C)C)CC3)nn2)nn1 (stereo partly specified),-4.7%,-11.6%,-4.8%,6.4,?,-4.3%
CCOC(=O)N1CCN(C(=O)CSc2ccc(-c3ccccc3OC)nn2)CC1,4.9%,-24.1%,-10.3%,-9.2,?,0.0%
O=C(O)CSc1nc2c(c(C(F)(F)F)n1)CCc1ccccc1-2,-6.9%,-5.7%,-1.5%,11.2,-9.1%,-6.3%
CC1CCN(C(=O)Nc2ccc3nc(-c4ccco4)c(-c4ccco4)nc3c2)CC1,·,11.2µM*,·,·,?,·
COC(=O)C1=C(CS(=O)(=O)c2ccc(OC)c(OC)c2)NC(=O)NC1c1ccc(O)c(OC)c1 (stereo unspecified),26.9%,10.9%,2.1%,-5.3,10.0%,14.5%
CCOCCC(=O)Nc1ccc2c(c1)c(=O)n(C)n2CC=C(C)C,?,5.17µM*,·,-13.3,2.91µM*,?
COc1ccc(COc2ccsc2C(=O)Nc2ccc(Cl)cc2)cc1,?,?,-13.2%,48.3,?,?
CC1(C)Oc2c(ccc(O)c2CN2CCOCC2)C2=C1CCCC2,23.6%,?,·,-28.1,?,17.5%
C=CCSc1nnc(NC(=O)C23CC4CC(CC(NC(C)=O)(C4)C2)C3)s1,13.2%,0.5%,4.6%,0.0,1.4%,20.4%
COc1cccc(/C=N/NC(=O)c2ccccc2)c1OS(=O)(=O)c1ccccc1,-7.4%,?,?,-25.7,25.9µM*,-12.0%
Cc1ncc2c(c1CNC(=O)c1ccc3c(c1)OCO3)CCN(C(=O)c1cc3ccccc3n1C)C2,·,-8.0%[9.04 µM],·,·,-17.3%,·
COc1cc(Cl)c(NC(=O)C2CCN(S(=O)(=O)c3c(C)noc3/C=C/c3ccccc3F)CC2)c(OC)c1,·,6.0%,·,·,-1.7%,·
CN(CC(=O)Nc1ccccc1N1CCOCC1)S(=O)(=O)c1ccc(F)cc1,2.6%,18.4µM*,-13.8%,-1.2,18.4µM*,2.0%
